# Compounds with a hit are over-represented: about 2.7% of the library has one in this group of screens.
# KDM5B inhibitor: KDM5B demethylase inhibition. 220,000 compounds, 2.6% hits. Q9UGL1. Potency, µM (top dose mostly 57.7 µM), hits mostly inhibitors. KDM5B demethylase, FDH-coupled NADH fluorescence (FDH is formaldehyde dehydrogenase). AID 1347165; active = well fitted inhibition curve with a large enough effect; inconclusive = small, poorly fitted or top-dose-only effect; inactive = no such curve, though single readings can be large or run the other way; note: potency is the fitted concentration of half-maximal effect; 0% is about no effect; nearly all actives have a fitted effect of over 70% in size
#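 Measured: NADH fluorescence change, 30 min, RT. System: KDM5BΔAP 200 nM final, H3K4me3 peptide, α-KG, Fe(II), ascorbate, NAD⁺ plus FDH, pH 7.5 HEPES. Compounds: titrated, 10 min pre-incubation with enzyme.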
# IP6K1 inhibitor: IP6K1 kinase inhibition | Q92551 | IP6K1 kinase, ADP-Glo luminescence, 2 h; hits give low values | activity change, % (series mostly up to about 58 µM) | 140,000 compounds, 0.81% hits; in the data active = activity change below about -25%; note: % is set by controls: 0 for no effect and ±100 for the full control effect
#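 ADP-Glo luminescence measures ADP made by human IP6K1 during a 2 h RT reaction with ATP/IP6 (mix at 1.3 mM/130 uM); top library doses 57.5 and 19.1 uM final.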
# * hit, by the source's call; i = inactive; ? = inconclusive; · = no result shown.
SMILES,KDM5B inhibitor,IP6K1 inhibitor
Cc1ccsc1C(=O)N1CCc2c(nc3cc[nH]n3c2=O)C1,32µM*,24
CC(=O)NCC(=O)NC1CC(C)(C)Cc2nc(N(C)Cc3ccccc3)ncc21 (stereo unspecified),32µM*,30
COc1ccc(-c2cc(-c3ccc4c(c3)CNC4=O)cn3cncc23)cc1,22µM*,-17
CCOc1cc(/C=C2/NC(=O)NC2=O)cc(Cl)c1OCc1ccccc1F,i,·
CCOc1nccnc1NC1CCN(C(=O)c2cccn2C)CC1,28µM*,0
Cc1ccccc1C(=O)NCc1nnc2c(-c3nc(C(C)C)no3)cccn12,?,1
CC(C)c1noc(-c2cn(C3CCN(C(=O)c4ccc5[nH]ccc5c4)CC3)nn2)n1,i,0
COCCNC(=O)c1ccc2c(c1)N(C)C(CC(=O)NCc1ccccn1)CO2 (stereo unspecified),28µM*,-16
CCCN1CCN(c2nnc(-n3cccc3CN3CCN(Cc4ccccc4)CC3)s2)CC1,i,·
CN1CCC2(C1)CN(CC1CC1)c1ccc(C(=O)Nc3ccccc3)cc12 (stereo unspecified),?,8
COc1cccc(-c2cn3c(n2)N(C(=O)Cn2ccnc2)CCC3)c1,i,2
Cc1ccc(C2/C(=C(\O)c3ccc4c(c3)OCCO4)C(=O)C(=O)N2CCc2ccccc2)cc1 (stereo unspecified),i,·
O=C(c1cccc2[nH]ccc12)N1CCC([C@@H]2CNC[C@H]2CO)CC1,?,-8
O/N=C/c1ccccc1Br,i,·
CC1=C[C@@H](CNC(=O)COc2ccccc2)[C@H](C(C)C)C[C@H]1CC(=O)N1CCN(C)CC1,i,-6
COc1ccc(-c2nc(-c3nnn4c3COC(c3ccccc3Cl)C4)no2)cc1 (stereo unspecified),i,3
O=C(NCc1nnc2ccc(-c3ccccc3)nn12)c1cccc(Br)c1,22µM*,15
CC(C)NC(=O)N1CCC2(CC1)CN(Cc1ccncc1)Cc1ccccc1O2,?,-5
CCCNC(=O)N1CCC(Oc2ncccc2C(=O)N(C)C)C1 (stereo unspecified),i,25
COc1ccc(-c2c(C)c3ccc(OC(=O)N4CCOCC4)cc3oc2=O)cc1,i,·
CCC(C)(C)NC(=O)CCc1ccc(C#N)cc1,i,·
CCc1ccccc1NC(=O)Cn1c(N2CCc3ccccc3C2)nc(C)cc1=O,?,8
COc1ccc(/C=C2/N=C(c3ccc(Cl)cc3Cl)NC2=O)cc1OC,i,·
COCCn1cnc2ccc(N3CCCC3)nc2c1=O,32µM*,7
Cc1ccc(-c2onc3ccc(-c4cc(C(=O)O)c5cc(Br)ccc5n4)cc23)cc1,i,·
SMILES,KDM5B inhibitor,IP6K1 inhibitor
O=C(NCc1nnc2ccc(-c3ccc(F)cc3)nn12)c1cccc(C(F)(F)F)c1,28µM*,12
COc1ccccc1CC(=O)N[C@@H]1CN(c2ncccn2)C[C@H]1CN(C)C,22µM*,12
O=[S+]([O-])(c1cccc(C(F)(F)F)c1)N1CCN(Cc2ccccc2-c2ccccc2F)CC1,·,-3
O=C(Nc1ccc(F)c(F)c1)c1ccc2ccccc2n1,i,·
CC(=O)Nc1ccc(S(=O)(=O)N2C[C@@H]3C[C@H](C2)c2ccc(-c4ccc5ccccc5c4)c(=O)n2C3)cc1,25µM*,7
Cc1cccc(C)c1-c1nnc2ccc(C(=O)NC3CC3)cn12,i,0
CCCOc1ccccc1CNC1CC1,i,·
COc1ccc(OC2CCN(C(C)=O)CC2)c(C(=O)NCCc2c(C)n[nH]c2C)c1,28µM*,-2
O=C(COC(=O)c1ccc(S(=O)(=O)N2CCCC2)cc1)Nc1ccc(Cl)cn1,i,·
Nc1nc(SCC(=O)NCc2ccc(F)cc2)n[nH]1,i,·
COc1ccc(-c2cc(-c3ccncc3)cn3cncc23)cc1,40µM*,-13
CCC1Oc2nc(SC)nnc2-c2ccccc2N1C(C)=O (stereo unspecified),i,·
Cc1c(Cl)cccc1-n1c2c(c(=O)[nH]c1=O)CN(CCc1ccccc1)CN2,i,·
CC(=O)c1c(C)oc2c1cc(NS(=O)(=O)c1ccc(Br)cc1)c1ccccc12,i,8
Cc1cccc(NC(=O)Nc2ccc(C)n(CC(=O)O)c2=O)c1,20µM*,6
COc1cccc(-c2cc3c(=O)n(CCNC(=O)c4ccc5cc[nH]c5c4)ccn3n2)c1,35µM*,-16
Cc1ccc(Nc2ncncc2-c2nc(-c3ccccc3)no2)c(C)c1,i,3
Cc1noc(C)c1-c1cc2cc(CN(C)C)oc2c(Nc2ccn(C)n2)n1,i,-3
CC(c1ccc(-c2cc(N)ccn2)cc1)N1CCCCC1 (stereo unspecified),i,16
COC(=O)[C@@H]1Cc2c([nH]c3ccccc23)[C@H]2C[C@H](N3CCCCC3)C[C@@H](c3ccccc3F)N21,i,0
O=C(c1nc(-c2ccc(F)cc2)c2ccccn12)N1CCCC1,i,0
Cc1ccc(C2CC(=O)n3nc(-c4ccc(Cl)cc4)nc3S2)cc1 (stereo unspecified),i,-13
Cc1ccc(-c2ccccc2CN2CCC(C(=O)N3CCN(c4ncccn4)CC3)CC2)cc1Cl,·,-8
